HP1b binding inh – blocks HP1-beta chromodomain binding to methylated histone tails | P83916 | 390,000 tested, 0.56% active | Potency, µM (series often up to 114 µM), for inactives: at the top dose activity change, negative = inhibition, most hits filed as inhibitors | AlphaScreen HP1-beta / biotin-H3K9me3 peptide binding; also: nearly all actives have a fitted effect of over 70% in size
Target sequence (P83916 whole entry, looked up): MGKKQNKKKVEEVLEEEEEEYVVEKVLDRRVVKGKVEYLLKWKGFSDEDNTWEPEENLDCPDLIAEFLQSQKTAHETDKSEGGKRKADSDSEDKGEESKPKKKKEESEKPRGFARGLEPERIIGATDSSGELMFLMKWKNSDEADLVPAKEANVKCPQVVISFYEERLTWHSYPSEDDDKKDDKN
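Compound inhibition of the preformed complex between 50 nM HP1-beta and 50 nM biotinylated H3K9me3 peptide was read by AlphaScreen. Buffer was PBS pH 7.4 with 0.01% Tween-20. Incubations ran 30 min at room temperature, with 10 ug/mL donor/acceptor beads.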
Sfp inh – Sfp phosphopantetheinyl transferase inhibition. Q9F4F7. Biochemical Sfp PPTase activity, qHTS. 310,000 tested, 3.5% active. Potency, µM, for inactives: largest response in the series, negative = inhibition, most hits filed as inhibitors;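 also: the enzyme is Sfp with the accession as filed and its product quenches rhodamine fluorescence; 0% = enzyme reaction without inhibitor and -100% = no enzyme wells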
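With Hepes-Na pH 7.6 buffer containing 10 mM MgCl2, Sfp (15 nM) modified BHQ-2-YbbR (12.5 uM) using rhodamine-CoA (5 uM). Two reads 30 minutes apart at 525/598 nm yielded each well's rate.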
JMJD2A Tudor – blocks the human JMJD2A Tudor domain. AID 504339. AlphaScreen JMJD2A-Tudor / H3K4me3 peptide binding. O75164. Potency, µM (top dose mostly 114 µM), for inactives: at the top dose activity change, negative = inhibition, most hits filed as inhibitors. 390,000 tested, 4.4% active; also: % is scaled to controls: 0 for no effect and ±100 for the full control effect; nearly all actives have a fitted effect of over 50% in size
BAZ2B inh – blocks human BAZ2B; 360,000 tested, 4.4% active; Q9UIF8; AlphaScreen BAZ2B-H3K14Ac peptide displacement; Potency, µM (highest dose often 114 µM), inactives show at the highest dose activity change, negative = inhibition, actives largely listed as inhibitors; also: % is scaled to controls: 0 for no effect and ±100 for the full control effect; nearly all actives have a fitted effect of over 60% in size
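In this displacement format the biotinylated H3(5-23) peptide acetylated at Lys14 serves as ligand at 50 nM, with BAZ2B at 50 nM in PBS pH 7.4 containing 0.01% Tween-20. Donor and acceptor beads are 10 ug/mL final.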
G9a inh – inhibitors of human histone lysine methyltransferase G9a; G9a H3K9 monomethylation, AlphaScreen, 2 h; Q96KQ7; Potency, µM (doses to about 102 µM), without a hit: at the top dose activity, negative = inhibition, actives largely listed as inhibitors; 350,000 tested, 8.8% active; also: % is scaled to controls: 0 for no effect and ±100 for the full control effect; nearly all actives have a fitted effect of over 75% in size
Target sequence (Q96KQ7 913-1193 limits assumed): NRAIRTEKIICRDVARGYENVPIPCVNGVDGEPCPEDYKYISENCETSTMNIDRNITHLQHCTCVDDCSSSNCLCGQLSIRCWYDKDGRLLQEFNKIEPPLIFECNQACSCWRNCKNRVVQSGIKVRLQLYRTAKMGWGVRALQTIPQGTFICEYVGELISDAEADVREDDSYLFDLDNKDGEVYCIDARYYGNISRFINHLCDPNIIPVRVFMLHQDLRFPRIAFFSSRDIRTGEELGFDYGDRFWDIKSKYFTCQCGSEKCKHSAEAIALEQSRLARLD
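Compounds were preincubated with 20 nM G9a for 15 min, after which biotinylated H3K9 peptide (500 nM) and SAM (20 uM) started a 2 h room-temperature reaction. Monomethylated product was quantified by antibody-based AlphaScreen chemiluminescence.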
PLK1 PBD block – blocks phosphopeptide binding to human PLK1 polo-box domain; P53350; Plk1 PBD binding of FITC phosphopeptide, fluorescence polarization; Potency, µM, for the others: max response, negative = inhibition, usual class: inhibitors; 360,000 tested, 2.8% active; also: series mostly up to about 57 µM; % is scaled to controls: 0 for no effect and ±100 for the full control effect; nearly all actives have a fitted effect of over 65% in size
The depositor's hits bear a star; ? = inconclusive; . = not tested or not shown; [ ] = dose if it differs, or a comment. This is a sample that favours compounds with a hit; in the whole collection about 12% have one here. Calls follow the shape of the dose curve; as a rule, active = well fitted curve in the direction sought with a large enough effect; inconclusive = small, poorly fitted or top-dose-only effect, or another doubt; inactive = no such curve, though single readings can be large; an effect the other way counts as inactive or inconclusive. Potency is read from the fitted curve at half-maximal effect.

SMILES	HP1b binding inh	Sfp inh	JMJD2A Tudor	BAZ2B inh	G9a inh	PLK1 PBD block
CCOC(=O)C1=C(C)N=c2s/c(=C\c3cccn3C)c(=O)n2C1c1cccc(OC)c1OC (stereo not given)	-29%	16µM*	?	?	?	-10%
CC(Oc1ccc2ccc(=O)oc2c1)C(=O)c1ccccc1 (stereo not given)	23%	7%	8%	11%	23%[59 µM]	5%
COCCn1c(=NC(=O)c2cc(Cl)sc2Cl)sc2cc(S(N)(=O)=O)ccc21	16%	11%	-7%	-8%	28µM*	-5%
O=C(CSc1nnc(COc2ccccc2)n1Cc1ccco1)c1ccc(F)cc1	18%	56µM*	79µM*	?	28µM*	-15%
C[C@H](N)C(=O)N[C@@H](CO)C(=O)N[C@H](C(=O)N[C@H](C(=O)N[C@H](C(=O)N[C@@H](CC(N)=O)C(=O)N[C@@H](Cc1ccc(O)cc1)C(=O)N[C@H](C(=O)O)[C@@H](C)O)[C@@H](C)O)[C@@H](C)O)[C@@H](C)O	.	13%	.	.	.	.
COc1cc(CC(=O)Nc2ccc(S(=O)(=O)N(C)C)cc2)cc(OC)c1OC	38%	-28%	-9%	26%	50µM*	-4%
COc1ccc(CN2CCNC(=O)C2CC(=O)NCC2CCOCC2)c(C)c1C (stereo not given)	38%	-6%	2%	1%	84%	-5%
[O-][n+]1c2ccccc2cc2ccccc21	21%	.	?	9%	25%[2.33 µM]	24µM*
O=C(Nc1ccc(C(=O)N2CCN(c3ccccn3)CC2)cc1)c1ccc(Br)o1	-1%	.	-32%	?	11%[2.33 µM]	-10%
CC(=O)c1ccc(N2CCc3ccccc3C2)c([N+](=O)[O-])c1	-18%	28µM*	?	?	.	-4%
CCc1cnc2c(c1SCC(=O)c1ccc(Cl)cc1)c(=O)n(C)c(=O)n2C	31%	.	-11%	0%	?	.
COc1ccc(S(=O)(=O)C(C#N)c2nc3ccccc3nc2N2CCCC(C)C2)cc1 (stereo not given)	?	5%	?	45µM*	?	?
O=C1c2ccccc2-c2nnc(-c3ccccc3)cc21	18%	4%	-28%	?	5%[0.501 µM]	-9%
CCC(C)NC(=O)CN(c1ccc(OC)cc1)S(=O)(=O)c1ccccc1 (stereo not given)	-15%	21%	?	-2%	11%	21µM*
Cc1ccc(-c2ccc(=O)n(CCC(=O)NCCc3ccccc3)n2)cc1	29%	.	-13%	6%	-27%[59 µM]	.
CSCC[C@H](NC(=O)[C@H](CO)NC(=O)[C@H](Cc1ccc(O)cc1)NC(=O)[C@@H](N)CO)C(=O)N[C@@H](CCC(=O)O)C(=O)N[C@@H](Cc1cnc[nH]1)C(=O)N[C@@H](Cc1ccccc1)C(=O)N[C@@H](CCCNC(=N)N)C(=O)N[C@@H](Cc1c[nH]c2ccccc12)C(=O)NCC(=O)N[C@@H](CCCCN)C(=O)N1CCC[C@H]1C(=O)N[C@H](C(=O)NCC(=O)N[C@@H](CCCCN)C(=O)N[C@@H](CCCCN)C(=O)N[C@@H](CCCNC(=N)N)C(=O)N[C@@H](CCCNC(=N)N)C(=O)N1CCC[C@H]1C(=O)N[C@H](C(=O)N[C@@H](CCCCN)C(=O)N[C@H](C(=O)N[C@@H](Cc1ccc(O)cc1)C(=O)N1CCC[C@H]1C(=O)O)C(C)C)C(C)C)C(C)C	.	-18%	.	.	.	.
COc1ccc(NC(=O)N2CC[C@@]3(CCCN(C(=O)c4cnccn4)C3)C2)cc1	.	15%	.	.	4%[12.7 µM]	.
CC(c1ccccc1)N1C(=O)c2ccc(C(=O)Nc3ccc(Br)cc3C(=O)O)cc2C1=O (stereo not given)	-11%	24%	50µM*	-8%	.	24µM*
Cc1sc2nc(SCC(=O)N3CCOCC3)[nH]c(=O)c2c1-c1ccccc1	12%	-17%	-17%	-18%	45µM*	?
CC(=O)N1CC=CC1(CC(C)C)C(=O)O (stereo not given)	.	20%	.	.	.	.
CC(=O)Nc1ccc(SCC(=O)Nc2ccccc2N2CCOCC2)cc1	32%	.	-5%	.	.	5%
Cc1ccc(S(=O)(=O)N2CCCCC2C(=O)NCc2ccco2)cc1 (stereo not given)	-8%	56µM*	-22%	-32%	28µM*	-16%
O=C(Cc1ccccc1)NCc1n[nH]c(=S)n1-c1ccccc1	?	5%	-17%[11.4 µM]	-20%	?	27µM*
Cc1nc2sc3c(=O)[nH]nnc3c2c(C)c1Br	13%	-1%	-3%	17%	4%[0.501 µM]	-16%
Cn1cccc1CNC1CCCCC1	7%	8%	-15%	-32%	50µM*	-2%
O=C1C(NS(=O)(=O)c2cccs2)=C(N2CCN(c3cccc(C(F)(F)F)c3)CC2)C(=O)c2ccccc21	?	-9%	40µM*	10µM*	?	-16%
